Assay results reported in PubChem BioAssay (EPA / NIEHS).
Activity calls are given as the source filed them. Rule for the calls: active = hit-call score of the fitted dose curve at least 0.9, where 1 is the maximum; inactive = score below 0.9.

Tests used:
[1] = target: Transcription factor E2F1 (Homo sapiens) (UniProt Q01094); experiment: ATG_E2F_CIS: Attagene CIS-FACTORIAL HepG2 Assay for human E2F Transcription Factor 1 (AID 2282935); conditions: HepG2 Attagene cis-reporter, E2F reporter RNA transcripts; actives raise or lower the signal
How it was run: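 Transient MRTU transfection of HepG2; 24 h compound exposure; RNA → oligo(dT) RT → PCR → FAM label → HpaI cut → CE fluorescence. Gain/loss of signal fit against DMSO.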

[2] = ATG_E_Box_CIS: Attagene CIS-FACTORIAL HepG2 Assay for human Enhancer Box (E-box) (AID 2282936); conditions: HepG2 E-box cis-reporter transcription, actives raise or lower the signal
How it was run: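 Transiently transfected HepG2, endogenous TF-driven reporters, 24 h dosing. Readout: RT-PCR plus capillary electrophoresis of fluorescent reporter fragments. Gain or loss of signal fitted bidirectionally against DMSO baseline.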

[3] = ATG_M_61_CIS: Attagene CIS-FACTORIAL HepG2 Assay for M61 Transcription Factor (Internal Marker) (AID 2282937); conditions: HepG2 Attagene CIS-FACTORIAL M61 internal marker reporter; actives raise or lower the signal
How it was run: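 Fluorescence from labelled cDNA fragments, separated by capillary electrophoresis, quantifies reporter induction. HepG2 cells bearing transiently transfected cis-promoter MRTUs were incubated with test chemical for 24 h; DMSO defined baseline for gain/loss fitting.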

[4] = ATG_EGR_CIS: Attagene CIS-FACTORIAL HepG2 Assay for human Early Growth Response 1 (EGR1) (AID 2282938); conditions: HepG2 Attagene CIS-FACTORIAL EGR reporter mRNA; actives raise or lower the signal
How it was run: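 Cell-based multiplex transcription assay: HepG2 carrying transfected cis-element reporter units, 24 h chemical treatment. Fluorescence from capillary electrophoresis of RT-PCR products gives mRNA levels; fitting is bidirectional relative to DMSO.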

[5] = ATG_M_19_CIS: Attagene CIS-FACTORIAL HepG2 Assay for M19 Transcription Factor (Internal Marker) (AID 2282939); conditions: HepG2 Attagene CIS-FACTORIAL M19 internal marker reporter; actives raise or lower the signal
How it was run: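 Background-control endpoint from a multiplexed HepG2 reporter panel. Cells carrying cis-regulated reporter constructs are treated 24 h, then reporter transcripts are amplified, fluorescently labelled and sized by capillary electrophoresis. DMSO defines baseline.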

[6] = ATG_Ets_CIS: Attagene CIS-FACTORIAL HepG2 Assay for human Erythroblast Transformation Specific (ETS) (AID 2282941); conditions: HepG2 ETS cis-reporter transcription, actives raise or lower the signal
How it was run: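 Bidirectional fit versus DMSO of reporter mRNA signal, detected by RT-PCR and capillary electrophoresis in HepG2 cells transiently transfected with cis-element reporters and dosed 24 h.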

[7] = target: Hepatocyte nuclear factor 3-beta (Homo sapiens) (UniProt Q9Y261); experiment: ATG_FoxA2_CIS: Attagene CIS-FACTORIAL HepG2 Assay for human Forkhead box A2 (FOXA2) (AID 2282942); conditions: HepG2 cis-reporter transcription factor activity, 24 h; actives raise or lower the signal
How it was run: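 In transiently transfected human HepG2 cells, promoter-driven reporter mRNA levels after 24 h chemical exposure are determined via RT-PCR with capillary electrophoresis. DMSO serves as baseline for bidirectional fitting.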

[8] = ATG_FoxO_CIS: Attagene CIS-FACTORIAL HepG2 Assay for human Forkhead box O (FoxO) (AID 2282943); conditions: HepG2 Attagene cis-reporter, FoxO element, mRNA; actives raise or lower the signal
How it was run: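 Transfected HepG2 reporter cells exposed to test chemical for 24 h; reporter RNA measured by reverse transcription, PCR and fluorescent capillary electrophoresis; curves fitted for increases and decreases against DMSO.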

[9] = ATG_GATA_CIS: Attagene CIS-FACTORIAL HepG2 Assay for human GATA Binding Protein (AID 2282944); conditions: HepG2 GATA cis-element reporter, Attagene multiplex mRNA; actives raise or lower the signal
How it was run: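 Endogenous transcription factor activity was captured through cis-promoter-driven reporters in transfected HepG2 cells. After 24 h exposure, reporter transcripts were quantified by RT-PCR with fluorescent capillary electrophoresis, and responses fitted both directions against DMSO.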

[10] = ATG_ERE_CIS: Attagene CIS-FACTORIAL HepG2 Assay for Estrogen Response Element (ERE) (AID 2282940); conditions: HepG2 ERE cis-reporter, Attagene RNA transcript; actives raise or lower the signal
How it was run: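 Cells used were human hepatoma HepG2, transfected with multiple reporter transcription units under cis-regulatory promoters. Reporter mRNA, read 24 h post-dosing via fluorescent RT-PCR products on capillary electrophoresis, was fitted bidirectionally relative to DMSO.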

Measured: AC50

Chain of Hepatocyte nuclear factor 3-beta (Homo sapiens) (Q9Y261 whole entry, looked up): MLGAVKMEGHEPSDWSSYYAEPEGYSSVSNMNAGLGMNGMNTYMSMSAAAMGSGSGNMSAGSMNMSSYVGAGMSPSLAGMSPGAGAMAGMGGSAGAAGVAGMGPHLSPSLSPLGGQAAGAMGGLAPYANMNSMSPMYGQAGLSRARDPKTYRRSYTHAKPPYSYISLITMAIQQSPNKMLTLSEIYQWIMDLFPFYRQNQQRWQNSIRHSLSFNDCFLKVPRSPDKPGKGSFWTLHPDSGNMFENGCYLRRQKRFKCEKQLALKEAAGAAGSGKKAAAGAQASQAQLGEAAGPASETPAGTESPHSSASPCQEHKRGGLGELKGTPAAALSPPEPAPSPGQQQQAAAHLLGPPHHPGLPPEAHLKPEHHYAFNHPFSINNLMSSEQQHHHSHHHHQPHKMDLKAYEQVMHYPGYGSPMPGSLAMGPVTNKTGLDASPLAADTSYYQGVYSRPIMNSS
Chain of Transcription factor E2F1 (Homo sapiens) (Q01094 whole entry, looked up): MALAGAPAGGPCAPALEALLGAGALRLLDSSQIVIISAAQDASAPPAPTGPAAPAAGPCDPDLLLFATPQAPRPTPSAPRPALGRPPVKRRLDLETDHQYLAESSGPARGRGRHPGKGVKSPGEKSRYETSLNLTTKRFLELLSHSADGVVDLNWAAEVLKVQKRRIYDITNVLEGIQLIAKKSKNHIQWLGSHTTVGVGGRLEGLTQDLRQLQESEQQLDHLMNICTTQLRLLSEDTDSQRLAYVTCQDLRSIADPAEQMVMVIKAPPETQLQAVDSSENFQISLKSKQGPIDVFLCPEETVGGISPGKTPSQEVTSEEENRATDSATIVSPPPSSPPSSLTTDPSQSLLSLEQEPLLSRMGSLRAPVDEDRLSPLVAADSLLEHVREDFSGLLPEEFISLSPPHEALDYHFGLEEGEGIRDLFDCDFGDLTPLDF

CC/C(=C(\c1ccccc1)c1ccc(OCCN(C)C)cc1)c1ccccc1
not listed: [10]
inactive: all other assays above

CCCc1ccc(N)cc1
not listed: [10]
inactive: all other assays above

CCOc1ccc(NC(C)=O)cc1
not listed: [10]
inactive: all other assays above

O=C(OCc1ccccc1)c1ccccc1O
not listed: [10]
inactive: all other assays above

Cc1ccc(C(C)(C)O)cc1
not listed: [10]
inactive: all other assays above

CC(CCO)CC(C)(C)C (configuration not stated)
not listed: [9] | [10]
inactive: all other assays above

CCO[Si](CC)(OCC)OCC
not listed: [10]
inactive: all other assays above

CCCCCCCCOC(C)=O
not listed: [9] | [10]
inactive: all other assays above

CNC(=C[N+](=O)[O-])NCCSCc1ccc(CN(C)C)o1
not listed: [5] | [9]
inactive: all other assays above

CCCCCCCCCCCCOC(C)=O
not listed: [10]
inactive: all other assays above

CCCCCCCCCO
not listed: [10]
inactive: all other assays above

CC(=O)C1=C(C)[C@@H]2C[C@@]3(C1)[C@H](C)CC[C@H]3C2(C)C
active: [1] 139 µM | [3] 75.3 µM | [5] 100 µM
not listed: [9] | [10]
inactive: all other assays above

CN1CCc2cccc3c2[C@H]1Cc1ccc(O)c(O)c1-3
active: [2] 2.76 µM
not listed: [10]
inactive: all other assays above

C=CCOCC(O)CO (configuration not stated)
active: [1] 149 µM | [9] 164 µM
not listed: [10]
inactive: all other assays above

CCCOC(=O)CC
not listed: [10]
inactive: all other assays above

CC(C)CCOC(=O)CC(C)C
not listed: [10]
inactive: all other assays above

CC1(C)CC(=O)CC(C)(C)N1
not listed: [10]
inactive: all other assays above

Cc1cc(O)c(C)c(C)c1O
active: [2] 37.6 µM
not listed: [7] | [9] | [10]
inactive: all other assays above

C=CC(=O)OCCCCCC
not listed: [9] | [10]
inactive: all other assays above

CC/C=C\C#N
not listed: [9] | [10]
inactive: all other assays above

CC12CCC(C1)C(C)(C)C2O (configuration not stated)
not listed: [10]
inactive: all other assays above

CCCCCCCCCCCCS
not listed: [10]
inactive: all other assays above

CCNC(=S)NCC
not listed: [7] | [10]
inactive: all other assays above

CC(=O)c1ccc(C)cc1
not listed: [1] | [9]
inactive: all other assays above

CC1=CC(O)CC(C)(C)C1 (configuration not stated)
not listed: [5] | [7]
inactive: all other assays above

CC(=O)OCC=C(C)CCC=C(C)CCC=C(C)C
inactive: [1] | [2] | [3] | [4]
active: [10] 25.1 µM | [6] 179 µM | [7] 146 µM | [8] 128 µM | [9] 167 µM

CC(=O)N(C)C
not listed: [1] | [9]
inactive: all other assays above

CCCCCCCOC(C)=O
active: [10] 3.71 µM
not listed: [5] | [7]
inactive: all other assays above

CN(C)CCC=C1c2ccccc2CCc2ccccc21
active: [4] 41 µM
not listed: [5]
inactive: all other assays above

CC(CO)c1ccccc1 (configuration not stated)
not listed: [5]
inactive: all other assays above
